# High-throughput results: PubChem, National Center for Advancing Translational Sciences (NCATS)
# Methyltransferases = Primary Screen for Target Class Profiling of Small Molecule Inhibitors of Methyltransferases; purified enzyme, MTase-Glo SAH luminescence; hits give low values; calls only at 40 µM; 3.9% of 25,000 active; AID 1745853, 2022; call rule not given here
#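 Each enzyme was reacted with SAM and its substrate, with compounds tested once at 40 uM; SAH formed was read by MTase-Glo luminescence.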
# * hit, by the source's call; i = inactive; + = active, no number; ! = not confirmed by another sample. This is one part of a sample in which hits are shown more often than they occur. On the % scale 0 is the no-effect control and ±100 the full control effect.
SMILES,Methyltransferases
CNC(=O)c1ccccc1Nc1nc(Nc2ccc(N3CCNCC3)cc2)ncc1Cl,+
CCOc1ccccc1CN1C(=O)c2cc3ccccc3n2CC1(C)C(=O)NC1CCCCC1 (stereo not drawn),i
Cc1cccc(-c2noc([C@@H]3Cc4nc[nH]c4CN3C(=O)COCC(=O)O)n2)c1,i
O=C([C@@H]1C[C@H](F)CN1C(=O)CCCc1ccccc1)N1CCCCC1,i
CN1C(=O)c2cc3ccccc3n2CC1(C)C(=O)NCC(=O)NCc1cccs1 (stereo not drawn),i
Cc1noc(C)c1C(=O)N1CCC2(CC1)C(=O)NCN2C(=O)Cc1ccccc1,i
COc1ccc(Cn2c(=O)c3ccccc3n3c(-c4ccc(O)cc4)nnc23)cc1,i
O=c1c(O)c(-c2ccc(O)c(O)c2)oc2cc(O)cc(O)c12,+!
COc1cc2ncnc(Nc3cccc(Cl)c3)c2cc1OC,+
Cc1nnc2n1CCC(N(C)C(=O)NC1CCCCC1)CC2 (stereo not drawn),i
CC(C)(O)c1ccccc1CC[C@@H](SCC1(CC(=O)O)CC1)c1cccc(/C=C/c2ccc3ccc(Cl)cc3n2)c1,+
OC[C@H]1O[C@@H](OC[C@H]2O[C@@H](OC/C=C/c3ccccc3)[C@H](O)[C@@H](O)[C@@H]2O)[C@@H](O)[C@@H]1O,i
CC(C)Cn1c(=O)c2ccc(C(=O)NC(C)C)cc2n2c(=O)n(Cc3ccc(N4CCCC4=O)cc3)nc12,i
O=[N+]([O-])c1cn2c(n1)OC[C@@H](OCc1ccc(-c3ccc(OC(F)(F)F)cc3)nc1)C2,i
Cc1ccc(SC2CCN(Cc3nc(CCc4ccccc4)no3)CC2)cc1,i
CCN1CCN(c2ccc(Nc3ccc(-c4ccc(C(N)=O)cc4)n4ncnc34)cc2)CC1,+
CN(C)c1cc(N2CCCC(NC(=O)C3CCC3)C2)ncn1 (stereo not drawn),i
CCOC(=O)C(C)Oc1cccc2c(=O)n(CC(=O)Nc3ccc4c(c3)OCCO4)ccc12 (stereo not drawn),i
COc1cc2c(Nc3ccc(Br)cc3F)ncnc2cc1OCC1CCN(C)CC1,+
COc1ccc(NS(=O)(=O)c2cc3c(cc2Cl)n(C)c(=O)n3C)cc1,i
COc1ccnc(CN2C(=O)NC(CCc3ccccc3)(C3CCNCC3)C2=O)c1 (stereo not drawn),i
CC(=O)N1CCC(C(=O)N[C@H]2CCN3C(=O)N(c4ccc(OC(F)(F)F)cc4)C(=O)[C@@H]3C2)CC1,i
CNC(=O)Cn1ccc2cc(S(=O)(=O)N3CCCCC3)ccc21,i
CCn1c(-c2nonc2N)nc2c(C#CC(C)(C)O)ncc(OCC3CCCNC3)c21 (stereo not drawn),+
C/C(=C\c1ccc(C(=O)O)cc1)c1ccc2c(c1)C(C)(C)CCC2(C)C,i
SMILES,Methyltransferases
COC(=O)c1cccc(Nc2ncnc3ccc(C)cc23)c1,i
COc1cccc(Cn2nc3n(CCC(C)C)c(=O)c4ccc(C(=O)NC5CCCCC5)cc4n3c2=O)c1,i
Cc1ccc(Cn2c(=O)c3ccc(C(=O)NC(C)C)cc3n3c(=O)[nH]nc23)cc1,i
O=S(=O)(NCc1cccnc1)c1ccc(Cl)c(-c2nnc(-c3ccccc3)o2)c1,i
Cc1ccc2c(c1)C(=O)[C@]1(O)CCN(c3ccccc3)C1=N2,i
CCCn1c(=O)c2ccccc2n2c(SCC(=O)Nc3ccc(CC)cc3)nnc12,i
CCOc1ccc(N2C(=O)Cn3cccc3C2C(=O)NC2CCCCC2C)cc1 (stereo not drawn),i
NC(Cc1cccc(-c2ccccc2CP(=O)(O)O)c1)C(=O)O (stereo not drawn),i
Cc1cc2c(cc1Cl)N(C(=O)Nc1ccc(Oc3cccnc3C)nc1)CC2,i
CS(=O)(=O)N1CC(F)(F)C[C@H]1c1nc(C2CC2)no1,i
Cc1ccccc1CN1CCC(CN(Cc2cccnc2)C(=O)Cc2ccccc2)CC1,i
C[C@]12CC/C(=N\OCC(=O)O)C=C1CC[C@@H]1[C@@H]2[C@@H](O)C[C@@]2(C)[C@H]1CC[C@]2(O)C(=O)CO,i
CCOc1ccc(C(=O)Nc2ccc3c(c2)C(=O)N(C)C2=NCCN23)cc1OCC,i
O=C(NC1CCCC1)c1ccc2c(c1)n(Cc1cccc(F)c1)c(=O)c1ccnn12,i
Cc1ccc(CNC(=O)Cn2c(=O)oc3cc(S(=O)(=O)N4CCCCC4C)ccc32)cc1 (stereo not drawn),i
C=C(C(=O)O)C1CC2=C(C)C(=O)CC2C(C)CC1O (stereo not drawn),i
CCCn1c(=O)c2ccc(C(=O)NC(C)CC)cc2n2c(=O)n(CC(=O)NC3CCCCC3)nc12 (stereo not drawn),i
CCN(C(=O)c1cccc(F)c1F)[C@@H]1CCN(c2ncccc2C#N)C[C@H]1O,i
CNC(=O)[C@@H](C1CCCCC1)N1CCC[C@H]1C(=O)NCCN1CCOCC1,i
CCOc1ccc(CCNC(=O)c2cc3n(n2)CC(C)(C(=O)NCc2ccc(C)cc2)N(C)C3=O)cc1 (stereo not drawn),i
COc1ccccc1NC(=O)Cn1c(=O)c2ccccc2n2nnc(-c3ccccc3)c12,i
COc1ccc(CCNC(=O)c2cc3n(n2)CC(C)(C(=O)NC2CCCCC2)N(C)C3=O)c(OC)c1 (stereo not drawn),i
Cc1ccc(C)c(-c2cc(C(F)(F)F)nn2-c2ccc(S(N)(=O)=O)cc2)c1,+
COc1ccc2c(c1)OCC(C(=O)NCc1noc(-c3ccco3)n1)C2 (stereo not drawn),i
OC[C@@]1(O)CO[C@H](OC[C@H]2O[C@@H](OCCc3ccccc3)[C@H](O)[C@@H](O)[C@@H]2O)[C@@H]1O,i
SMILES,Methyltransferases
CC(C)OCCCn1c(=O)c2ccccc2n2c(SCc3c(F)cccc3Cl)nnc12,i
COc1cc2nc(N3CCCCC3)nc(NC3CCN(C)CC3)c2cc1OC,+!
O[C@H]1[C@H](NCc2cnc3ccccc3c2)[C@H]2CO[C@H](O2)[C@@H]1N1CCCCC1,i
CN1c2cc(C(=O)N3CCN(c4ccccn4)CC3)ccc2C(=O)N2CCCCC21 (stereo not drawn),i
Cc1ccc(Cl)cc1N1CCN(S(=O)(=O)c2cc3[nH]c(=O)[nH]c3cc2Br)CC1,i
CCC(C)NC(=O)c1ccc2c(=O)n(C3CC3)c3nn(CC(=O)Nc4cccc(F)c4)c(=O)n3c2c1 (stereo not drawn),i
CC[C@H](C)C(=O)O[C@H]1CCC=C2C=C[C@H](C)[C@H](CC[C@@H]3C[C@@H](O)CC(=O)O3)[C@H]21,+
COc1ccc(CCCN2CCC(COC(c3ccccc3)c3ccccc3)CC2)cc1,i
CN1CCC(NC(=O)c2cc(-c3c(O)cc(O)cc3Oc3ccc([N+](=O)[O-])cc3)on2)CC1,i
COc1ccc(-c2cc3n(n2)CC(C)(C(=O)NCc2ccccc2)N(Cc2ccc(C)o2)C3=O)cc1 (stereo not drawn),i
CCCCNc1ccc(-c2ccc(CN3CCOCC3)cn2)c(NC2CCC(O)CC2)c1 (stereo not drawn),i
NC(=O)c1ccccc1Nc1ccnc(Nc2cccc(O)c2)n1,+
COc1ccccc1CNC(=O)C1(C)Cn2c(cc3ccccc32)C(=O)N1C1CC1 (stereo not drawn),i
